Test results as given in PubChem BioAssay.
Active and inactive are the calls of the source.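 The calls were made as follows, unless noted: active = fluorescence slope after compound addition differing from the mean of all screened samples at 99.7% confidence, in either direction; inactive = the rest.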

Columns and labels:
[1] = inhibitors of TNFa-induced NFkB p65 translocation, primary screen, imaging, HUVEC, MLSMR starter and 10KST1 sets (AID 438;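 active = inhibition above 20% together with a positive visual image hit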;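 also: compound added about 3h40 before a 20 min TNFalpha stimulation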;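 as to inhibition: signal is the nuclear over cytoplasmic p65 intensity ratio per well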); details: HUVEC TNFa-induced p65 nuclear translocation; cell count: measured here: nuclei count (cytotoxicity indicator), at 2.08 µM; inhibition: at 2 µM, stronger effect = higher value, 0% TNFa-plus-vehicle, 100% no-TNFa wells
[2] = reduction of polyQ htt aggregates in cells – imaging, exon1htt(103Q)mCFP cells, high-content imaging, primary screen (AID 483;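 active = visual image review flags a hit and inhibition of aggregation exceeds 20%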;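 also: compound exposure lasted 3 days before fixation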;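 as to nuclei count: percent of the per-plate median nuclei count of sample wells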); details: exon1htt(103Q)mCFP cell line, aggregate imaging, at 2 µM; inhibition of aggregation: stronger effect = higher value; nuclei count: measured here: cell count, toxicity
[3] = endothelial E-selectin expression blockers – imaging, HUVEC, immunofluorescence, MLSMR starter and 10KST1 sets, primary screen (AID 487;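 active = visually confirmed hit in the image check and inhibition above 20%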;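 as to inhibition: signal is fraction of cell area covered by stained E-selectin grains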;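 as to nuclei count: 100% = median nuclei count of all wells on the same plate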); details: HUVEC TNFalpha-induced E-selectin immunofluorescence imaging, at 2 µM; inhibition: stronger effect = higher value; nuclei count: measured here: cell number, toxicity
[4] = target: Voltage-gated potassium channel subunit beta-2 (Rattus norvegicus) (UniProt P62483); test: inhibitors of rat Kvbeta2 reductase activity – biochemical, NADPH fluorescence, primary screen (AID 622;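 active = fluorescence slope higher than the sample average by over 3 SD, cut at about -0.22 in these data, passing the limit was not always enough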;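 also: slope of raw intensity against log time taken from 70 to 1610 s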); details: recombinant KvBeta, 4-cyanobenzaldehyde reduction, at 10 µM, stronger effect = higher value
[5] = target: Voltage-gated potassium channel subunit beta-2 (Rattus norvegicus) (UniProt P62483); test: enhancers of rat Kvbeta2 NADPH turnover – biochemical, NADPH fluorescence, primary screen (AID 623;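 active = NADPH fluorescence slope more negative than the mean of all samples by about 3 SD, 99.7% confidence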;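 also: fluorescence intensity change per second fitted from 20 to 320 s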); details: Recombinant KvBeta, NADPH fluorescence decrease slope, 10 min; at 10 µM; stronger effect = lower value
[6] = target: Alpha-2C adrenergic receptor (Homo sapiens) (UniProt P18825); test: compounds altering alpha2C-coupled GIRK flux – cell-based, HEK293 alpha2C/GIRK1/2, thallium flux, primary screen (AID 624); details: thallium flux BTC fluorescence, at 10 µM, actives lie on both sides;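 also: slope of fluorescence ratio to pre-addition baseline per second over 15 to 24 s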
[7] = blockers of RIG-like receptor reporter activation – cell-based, Sendai virus stimulus, luciferase, 10K MLSCN set, TLR/RLR signaling modifier project, primary screen (AID 602276;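 active = inhibition at or above 50% at 10 µM; inactive = inhibition below 50%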;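 also: firefly luciferase from ISG56 promoter only with Renilla not read in this screen; 0% = Sendai virus plus DMSO and 100% = medium plus DMSO without virus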); details: HEK293 RL24 IRF3 luciferase reporter, at 10 µM, stronger effect = higher value
[8] = TLR3 IRF3 reporter activation blockers – cell-based, poly I:C stimulus, luciferase, 10K MLSCN set, primary screen (AID 602277;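 active = inhibition of the reporter signal at or above 50%; inactive = inhibition below 50%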); details: HEK293-TLR3 RL24 IRF3 luciferase reporter, at 10 µM, stronger effect = higher value

Alpha-2C adrenergic receptor (Homo sapiens), sequence (P18825 whole entry, looked up): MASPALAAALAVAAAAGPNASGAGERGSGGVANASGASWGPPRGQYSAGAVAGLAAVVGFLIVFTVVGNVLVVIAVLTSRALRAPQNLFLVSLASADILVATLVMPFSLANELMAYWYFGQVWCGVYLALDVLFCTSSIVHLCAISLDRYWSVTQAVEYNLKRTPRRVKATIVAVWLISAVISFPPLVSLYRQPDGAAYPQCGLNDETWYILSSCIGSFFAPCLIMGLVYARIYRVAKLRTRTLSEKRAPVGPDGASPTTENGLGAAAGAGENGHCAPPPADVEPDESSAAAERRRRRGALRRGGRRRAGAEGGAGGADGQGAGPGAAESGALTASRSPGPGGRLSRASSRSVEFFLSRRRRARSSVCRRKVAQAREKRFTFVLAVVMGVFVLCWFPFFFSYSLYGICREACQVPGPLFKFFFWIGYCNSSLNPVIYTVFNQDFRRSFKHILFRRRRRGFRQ
Voltage-gated potassium channel subunit beta-2 (Rattus norvegicus), sequence (P62483 whole entry, looked up): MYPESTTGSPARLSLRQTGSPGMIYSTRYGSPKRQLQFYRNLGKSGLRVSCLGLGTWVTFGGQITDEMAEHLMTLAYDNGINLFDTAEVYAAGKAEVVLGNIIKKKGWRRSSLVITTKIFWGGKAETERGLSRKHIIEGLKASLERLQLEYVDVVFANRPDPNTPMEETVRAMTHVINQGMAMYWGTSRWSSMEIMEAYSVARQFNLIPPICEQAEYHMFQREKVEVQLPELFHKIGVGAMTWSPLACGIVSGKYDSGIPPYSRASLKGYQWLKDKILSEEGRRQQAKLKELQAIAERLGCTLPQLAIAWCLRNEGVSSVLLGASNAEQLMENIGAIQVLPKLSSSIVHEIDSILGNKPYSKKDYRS

Compound | cell count [1] | inhibition [1] | inhibition of aggregation [2] | nuclei count [2] | inhibition [3] | nuclei count [3] | fluorescence slope [4] | NADPH fluorescence slope [5] | slope [6] | inhibition [7] | inhibition [8]
Cc1cc(Oc2ccccc2)nc(-c2ccccc2)n1 | 763 | 4.4% (inactive) | -2.1% (inactive) | 99.1% | 62.8% (active) | 70.6% | -0.484 (inactive) | -8.7e-05 (inactive) | 0.00573 (inactive) | -19.4% (inactive) | -47.5% (inactive)
O=C(c1cccc(C(=O)N2CCN(c3ccccc3)CC2)c1)N1CCN(c2ccccc2)CC1 | 667 | -2.6% (inactive) | 1.8% (inactive) | 98.6% | -86.1% (inactive) | 112% | -0.456 (inactive) | 3e-05 (inactive) | 0.00517 (inactive) | 4.89% (inactive) | -1.16% (inactive)
Cc1cc(=O)[nH]c(=S)n1-c1ccccc1 | 656 | 7.7% (inactive) | 5.6% (inactive) | 103% | 23.3% (inactive) | 103% | -0.564 (inactive) | -3e-05 (inactive) | 0.00585 (inactive) | 15.3% (inactive) | 23.5% (inactive)
Cc1cccc(C2CC(c3ccc(Cl)cc3)Nc3nc(N)nn32)c1 (stereo not drawn) | 598 | -2.4% (inactive) | 18.5% (inactive) | 58.9% | -0.5% (inactive) | 102% | -0.525 (inactive) | -4.5e-05 (inactive) | 0.00816 (inactive) | 4.61% (inactive) | 25.1% (inactive)
c1ccc2c(c1)sc1nnnn12 | 375 | -2.1% (inactive) | -24.6% (inactive) | 112% | -109% (inactive) | 115% | -0.555 (inactive) | -7.2e-05 (inactive) | 0.00357 (inactive) | 18% (inactive) | 27.2% (inactive)
Cc1nc2ccccc2c(=O)n1CC(=O)N1CCOCC1 | 558 | -17.1% (inactive) | 11.6% (inactive) | 78.3% | 22.8% (inactive) | 89.9% | -0.503 (inactive) | -4.9e-05 (inactive) | 0.00461 (inactive) | 14.1% (inactive) | 13.2% (inactive)
Cn1c(SCC(=O)N2CCN(c3cccc(Cl)c3)CC2)nnc1-c1ccncc1 | 689 | -5.1% (inactive) | -15% (inactive) | 104% | -92% (inactive) | 142% | -0.373 (inactive) | 2.3e-06 (inactive) | 0.00664 (inactive) | 1.74% (inactive) | -27.2% (inactive)
Cc1occc1-c1nnc(SCC(=O)N2CCc3ccccc32)o1 | 679 | -1.9% (inactive) | 2.9% (inactive) | 73.2% | -7.2% (inactive) | 106% | -0.478 (inactive) | 2.9e-05 (inactive) | 0.00881 (inactive) | 5.8% (inactive) | 5.93% (inactive)
Cc1nnc(SCc2cn3ccsc3n2)n(N)c1=O | 858 | -10.7% (inactive) | -21% (inactive) | 105% | -50.6% (inactive) | 121% | -0.641 (inactive) | 1.9e-05 (inactive) | 0.00624 (inactive) | 17.8% (inactive) | 31.6% (inactive)
Cc1ccc(-n2nc(C)c3cc(C(=O)O)sc32)cc1 | 369 | 6.3% (inactive) | 11.1% (inactive) | 90.3% | -140% (inactive) | 97.4% | -0.191 (inactive) | -5e-05 (inactive) | 0.00582 (inactive) | 12.6% (inactive) | 33.9% (inactive)
C=CCn1c(SCC(=O)NC2CCCCC2)nnc1-c1sc(N)nc1C | 639 | -7.3% (inactive) | -12.7% (inactive) | 101% | -100% (inactive) | 125% | -0.516 (inactive) | -3.2e-05 (inactive) | 0.00387 (inactive) | 16.9% (inactive) | 16.4% (inactive)
CC(NS(=O)(=O)c1ccccc1)C(c1cccs1)N1CCN(C)CC1 (stereo not drawn) | 445 | -6.7% (inactive) | -18.1% (inactive) | 111% | -262% (inactive) | 137% | -0.321 (inactive) | -9.7e-06 (inactive) | 0.00347 (inactive) | 20.5% (inactive) | 36.2% (inactive)
CCC(=O)N1Cc2ccccc2-c2ccccc2C1=O | 642 | 3% (inactive) | -14.4% (inactive) | 98.3% | 11% (inactive) | 126% | -0.618 (inactive) | -1.2e-05 (inactive) | 0.006 (inactive) | 12.1% (inactive) | 12.9% (inactive)
CCSCCNC(=O)c1cc(-n2cnnc2)ccc1Cl | 685 | 1.3% (inactive) | -2.3% (inactive) | 97.1% | 24.9% (inactive) | 89.9% | -0.633 (inactive) | -9.8e-06 (inactive) | 0.0037 (inactive) | 16.3% (inactive) | 20.3% (inactive)
COCCN(Cc1cc2cccc(C)c2[nH]c1=O)C(=O)c1ccccc1 | 298 | -22.3% (inactive) | 3.6% (inactive) | 91.8% | -23.9% (inactive) | 124% | -0.372 (inactive) | -5.9e-05 (inactive) | 0.00564 (inactive) | 7.15% (inactive) | 16.3% (inactive)
COc1cccc(Oc2cnc(N)nc2-c2ccc(OC)cc2O)c1 | 664 | -8.2% (inactive) | 5.1% (inactive) | 112% | -111% (inactive) | 87.8% | -0.427 (inactive) | -5.9e-05 (inactive) | 0.00372 (inactive) | 23.8% (inactive) | 38% (inactive)
CC(O)c1c(OCc2ccccc2)ncnc1OCc1ccccc1 (stereo not drawn) | 426 | 0.5% (inactive) | -7.1% (inactive) | 65.7% | -36.1% (inactive) | 115% | -0.44 (inactive) | -0.000123 (inactive) | 0.00502 (inactive) | 10.6% (inactive) | 20.8% (inactive)
C=CCOC(=O)CCC(=O)Nc1cc(OC)nc(OC)n1 | 653 | -12.9% (inactive) | -1.7% (inactive) | 109% | -0.8% (inactive) | 116% | -0.422 (inactive) | -4.9e-06 (inactive) | 0.00745 (inactive) | 12.4% (inactive) | 19.2% (inactive)
COCCn1c(CN2CCN(c3cccc(Cl)c3)CC2)nc2c1c(=O)n(C)c(=O)n2C | 712 | -6.3% (inactive) | 5.4% (inactive) | 99.5% | -24.9% (inactive) | 120% | -0.582 (inactive) | -4e-05 (inactive) | 0.00601 (inactive) | 12.7% (inactive) | 15.3% (inactive)
CCOC(=O)C1CCCN(c2c(N3CCN(c4ccccn4)CC3)c(=O)c2=O)C1 (stereo not drawn) | 631 | 6.9% (inactive) | 11.3% (inactive) | 98.8% | -5.4% (inactive) | 132% | -0.503 (inactive) | -3.5e-05 (inactive) | 0.00587 (inactive) | 3.88% (inactive) | 27.8% (inactive)
CCc1nnc(SCc2cn3c(C)cc(C)nc3n2)n1N | 571 | -13.6% (inactive) | -13.3% (inactive) | 104% | 2.4% (inactive) | 143% | -0.284 (inactive) | -5.4e-06 (inactive) | 0.00669 (inactive) | -4.74% (inactive) | 4.52% (inactive)
O=c1[nH]cnc2c1nc(SCc1ccccc1)n2C1OC(CO)C(O)C1O (stereo not drawn) | 459 | 14.3% (inactive) | 10.4% (inactive) | 71.9% | -9.9% (inactive) | 110% | -0.597 (inactive) | 1.2e-06 (inactive) | 0.00624 (inactive) | 10.8% (inactive) | 24% (inactive)
Cc1ccc(C(c2sc3ncnn3c2O)N2CC(C)CC(C)C2)cc1 (stereo not drawn) | 628 | -2.4% (inactive) | 14.8% (inactive) | 80.8% | -22.9% (inactive) | 101% | -0.58 (inactive) | -5.6e-05 (inactive) | 0.00795 (inactive) | 10.9% (inactive) | 35.9% (inactive)
COc1ccc(CC(=O)NC2CCN(CC(=O)Nc3ccc4c(c3)OCCO4)CC2)cc1OC | 635 | -1.6% (inactive) | -5.8% (inactive) | 88.5% | -29.5% (inactive) | 111% | -0.428 (inactive) | -6.5e-06 (inactive) | 0.00308 (inactive) | 6.1% (inactive) | -5.8% (inactive)
COC(=O)c1ccc(-c2nn(C)c(=O)c3ccccc23)cc1 | 493 | -5.5% (inactive) | -11.1% (inactive) | 76.7% | -13.3% (inactive) | 97.9% | -0.55 (inactive) | -3e-05 (inactive) | 0.00686 (inactive) | 8.98% (inactive) | 29.2% (inactive)
Cc1ccc(S(=O)(=O)N(CCO)c2cc3c(s2)CCCC3)cc1 | 689 | -0.8% (inactive) | 20.5% (inactive) | 73.1% | -151% (inactive) | 117% | -0.404 (inactive) | -2.1e-05 (inactive) | 0.00447 (inactive) | 9.96% (inactive) | 21.8% (inactive)
O=C(COC(=O)C1CC2C=CC1C2)Nc1ccc2c(c1)OC(F)(F)O2 (stereo not drawn) | 434 | 9.3% (inactive) | 13.3% (inactive) | 89.2% | 11.1% (inactive) | 91.8% | -0.437 (inactive) | -6.4e-05 (inactive) | 0.00772 (inactive) | 15.9% (inactive) | 20.1% (inactive)
Cc1nc2sc(C(c3ccccc3)N3CCN(c4ccccc4F)CC3)c(O)n2n1 (stereo not drawn) | 305 | -1% (inactive) | -6.7% (inactive) | 83.6% | 8.6% (inactive) | 91.8% | -0.437 (inactive) | 0.000106 (inactive) | 0.00618 (inactive) | 5.03% (inactive) | 5.62% (inactive)
